Laboratory results as given in the supplement of paper PMC13380429.

What was measured:
[1] = system: Vero E6 infected with SARS-CoV-2; assay: morphology score (similarity to uninfected cells); higher = more like uninfected cells; settings: 24 h
[2] = system: Vero E6 infected with SARS-CoV-2; assay: SARS-CoV-2 infection rate relative to infected DMSO; higher = more infection, active = 60 or less; settings: 24 h

Structure (SMILES)	morphology score [1]	SARS-CoV-2 infection rate [2]
Cc1cc(CN)cc(C)c1NC(=O)c1ccc(-c2cc(Cl)ccc2Cl)o1 (10 µM)	0.717	7.5% (active)
N#CCC(=O)c1ccccc1 (10 µM)	0.0172	112% (inactive)
COc1ccc(CCO[C@@H]2CCCC[C@H]2N2CC[C@@H](O)C2)cc1OC [vernakalant] (10 µM)	0.109	110% (inactive)
CO[C@@H]1[C@@H](OC(N)=O)[C@@H](O)[C@H](Oc2ccc3c(O)c(NC(=O)c4ccc(O)c(CC=C(C)C)c4)c(=O)oc3c2C)OC1(C)C [novobiocin] (10 µM)	0.165	95% (inactive)
CN(C)CCC=C1c2ccccc2C=Cc2ccccc21 [cyclobenzaprine] (10 µM)	0.228	78% (inactive)
CNCCC(Oc1ccc(C(F)(F)F)cc1)c1ccccc1 (configuration not stated) [fluoxetine] (10 µM)	0.539	66% (inactive)
CCc1ccccc1OC[C@@H](O)CN[C@H]1CCCc2ccccc21 (10 µM)	0.0335	93% (inactive)
N[C@H](C(=O)O)c1cc(O)no1 [ibotenic-acid] (10 µM)	-0.00755	93% (inactive)
Cn1ccc2cc(NC(=O)Nc3cccnc3)ccc21 (10 µM)	-0.0432	117% (inactive)
CN(C)CCCN1c2ccccc2CCc2ccccc21 [imipramine] (10 µM)	-0.0385	92.5% (inactive)
Cc1cc(Nc2ncc(Cl)c(Nc3ccccc3S(=O)(=O)C(C)C)n2)c(OC(C)C)cc1C1CCNCC1 [ceritinib] (0.833333 µM)	0.182	104% (inactive)
